Compounds without any hit were thinned out: in the full panel of roughly 83,000, 20% have a hit.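 The test compound was applied at a single concentration to cells in 96-well plates for 48 hours, and percent growth was recorded.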 A number with no mark means an inactive call. Calls of active or inactive are those of the source. Rule for the calls: active = growth percent below 10; inactive = the rest.
Columns and labels:
Assay in all cases: NCI-60 one-dose screen, 48 h (100 = growth as untreated, 0 = no growth, -100 = all killed)
Conditions in all cases: 10 µM unless noted
[1] = system: RPMI-8226 leukemia
[2] = system: OVCAR-8 ovarian
[3] = system: OVCAR-5 ovarian
[4] = system: OVCAR-4 ovarian
[5] = system: SK-OV-3 ovarian
[6] = system: IGROV1 ovarian
[7] = system: OVCAR-3 ovarian
[8] = system: HS 578T breast
[9] = system: NCI/ADR-RES ovarian
[10] = system: T-47D breast
[11] = system: BT-549 breast
[12] = system: MDA-MB-435 melanoma
[13] = system: SW-620 colon
[14] = system: MCF7 breast
[15] = system: HCT-116 colon
[16] = system: HCC-2998 colon
[17] = system: KM12 colon
[18] = system: SR leukemia

| SMILES | growth [1] | growth [2] | growth [3] | growth [4] | growth [5] | growth [6] | growth [7] | growth [8] | growth [9] | growth [10] | growth [11] [%] | growth [12] | growth [13] | growth [14] | growth [15] | growth [16] | growth [17] | growth [18] |
| --- | --- | --- | --- | --- | --- | --- | --- | --- | --- | --- | --- | --- | --- | --- | --- | --- | --- | --- |
| COc1cc(-c2nn(-c3cccc(NC(=O)c4ccc(N5CCOCC5)c(C(F)(F)F)c4)c3)cc2-c2ccncc2)ccc1Cl | 8.3% (active) | 5.23% (active) | 34.7% | 52.3% | 1.88% (active) | 41.8% | -29.8% (active) | -13.6% (active) | -7.13% (active) | 27.5% | 14.3 | -35.1% (active) | 25.2% | 8.85% (active) | 8.35% (active) | 8.82% (active) | 5.64% (active) | – |
| CCOC(=O)c1cn2c3c(cccc3c1=O)C(=O)/C(=C/c1cccc(Cl)c1Cl)C2 | 92.4% | 95.7% | 102% | 100% | 86.1% | 99.7% | 113% | 100% | 101% | 75.5% | 91.6 | 106% | 102% | 96.2% | 105% | 100% | 108% | – |
| Cc1cc(C)n(-c2nnc3n2N=C(c2ccc(-c4ccccc4)cc2)CS3)n1 | 37.2% | 52.5% | 83.8% | 74.7% | 56.8% | 69.6% | 15.6% | 49.2% | 35% | 48.7% | 48.7 | -7.2% (active) | 36.7% | 28% | 41.8% | 76.8% | 53% | – |
| O=C(Nc1cccc(-n2cc(-c3ccncc3)c(-c3ccc(Cl)c(O)c3)n2)c1)c1ccccc1 | 60.5% | 50.9% | 115% | 40.7% | 80.1% | 88% | 82.1% | 48.4% | 62.7% | 73.9% | 83.4 | 56.2% | 76.9% | 62.6% | 57.8% | 76.8% | 70.1% | – |
| NC(=S)N/N=C(/CCN1CCCC1)CC(C1=C(O)C2=CCCCC2OC1=O)c1ccccc1 (configuration not stated) | 73.9% | 88.2% | 96.9% | 62.2% | 94.3% | 52.8% | 21.8% | 96.7% | 40.4% | 47% | 90.9 | 90.7% | 69% | 14.9% | 9.46% (active) | 102% | 102% | – |
| CCN1CCN(c2nc(NNC(=O)c3ccccc3)nc(N3CCN(C(c4ccccc4)c4ccccc4)CC3)n2)CC1 | – | 74.3% | 96.2% | 38.2% | – | 53.1% | 52.1% | 79.2% | 79% | 40.7% | 79.1 | – | 5.78% (active) | 28.9% | 20.2% | 31.7% | 58.4% | -20.5% (active) |
| CC(=O)Oc1cccc(S(=O)(=O)n2cc(C(=O)C(=O)Nc3ccncc3)c3ccccc32)c1 | 65.2% | 89.7% | 90.8% | 78% | 92.5% | 84.7% | 101% | 98.5% | 80.2% | 73.6% | 83.8 | 38.5% | 98% | 79.5% | 76.6% | 84.3% | 83.6% | – |
| COc1ccc(-c2ccc(C)n2-c2ccc(-c3nc4ccccc4s3)cc2)cc1 | 70.4% | 95.8% | 101% | 92.9% | 80.3% | 92.8% | 107% | 97.5% | 89.9% | 73.3% | 108 | 89.6% | 89.6% | 92.7% | 85.5% | 91.7% | 86.3% | – |
| N/C(=N\S(=O)(=O)c1ccccc1)Nc1nc2ccccc2s1 | 88.6% | 87.6% | 96.9% | 100% | 85.4% | 90.8% | 107% | 98.2% | 91.8% | 75.9% | 95.5 | 101% | 99.6% | 90.6% | 97.5% | 107% | 93% | – |
| O=C(Nc1cccc(-n2cc(-c3ccncc3)c(-c3ccc(Cl)c(O)c3)n2)c1)c1ccc(N2CCOCC2)c(C(F)(F)F)c1 | 5.19% (active) | 37% | 116% | 108% | 74.2% | 96.8% | 56% | 15.5% | 43.9% | 69.4% | 63.6 | 35.2% | 6.29% (active) | 60.6% | 29.7% | 56.4% | 30.6% | – |
| C=C1CCC2C(C)(CO)C(O)CCC2(C)C1C/C=C1/C(=O)OCC1Oc1ccccc1C (configuration not stated) | – | – | 91.8% | 74.8% | 122% | 73.7% | 34.3% | 105% | 81.1% | 84.9% | – | 59.3% | 17.9% | 29.5% | 71.4% | 125% | 78.3% | 50.7% |
| O=C(c1c[nH]c(=O)c(-c2ccccc2)c1)c1ccccc1O | 95.2% | 85.6% | 88.5% | 95.8% | 83.6% | 82.7% | 98.4% | 80% | 82.4% | 78.4% | 93.2 | 96.7% | 92.6% | 92.6% | 90.5% | 94.2% | 89.6% | – |
| C=C[C@@H]1C[C@H](O)Cc2ccccc2N1 | 89.9% | 103% | 106% | 113% | 114% | 124% | 125% | 104% | 106% | 118% | 113 | 107% | 105% | 105% | 113% | 99.6% | 109% | – |
| CC[N+](CC)=c1cc2oc3cc(N(C)C)ccc3nc-2cc1C | – | 8.33% (active) | -27.6% (active) | – | 59.9% | -56.4% (active) | -55.6% (active) | 89.1% | 79.3% | – | 60.2 | – | 15.9% | – | 7.17% (active) | 32.3% | 33.3% | 59% |
| COc1cccc(-c2cc3c(O)cc(C#N)cc3[nH]2)c1 | 36.1% | 106% | 94.7% | 83.7% | 108% | 103% | 114% | 43.6% | 89.2% | 101% | 81.7 | 70.6% | 88% | 88.3% | 89.9% | 93.8% | 78.1% | – |
| OC(c1cc2cc(Br)ccc2c2cc(Br)ccc12)C1CCCCN1 (configuration not stated) | – | -69.4% (active) | -76.5% (active) | – | -55.4% (active) | -67% (active) | -91.9% (active) | -53.1% (active) | -65.1% (active) | -75.3% (active) | 69 | -78% (active) | -75% (active) | -88.2% (active) | -72.7% (active) | -81.5% (active) | -91.7% (active) | -74.1% (active) |
| N=C(N)c1ccc(-c2ccc(-c3cncc4ccccc34)s2)cc1F | – | -51.6% (active) | -94.7% (active) | -78.6% (active) | – | -87.5% (active) | -91.6% (active) | 88.9% | 1.93% (active) | -63.3% (active) | 89.5 | -90.5% (active) | -62.1% (active) | -68.6% (active) | -87.8% (active) | -98.2% (active) | -89.4% (active) | -3.96% (active) |
| Cc1ccc(-c2cc3nc(-c4ccccc4)nc(C(Cl)Cl)n3n2)cc1 | – | -25.5% (active) | -27.2% (active) | -46% (active) | – | 46% | -94.5% (active) | -42.1% (active) | -30.7% (active) | -47.1% (active) | 60.3 | -68.3% (active) | -48.2% (active) | -10.7% (active) | -87.6% (active) | -90.6% (active) | -83.6% (active) | 71.2% |
| O=C(Nc1cccc(-n2cc(-c3ccncc3)c(-c3ccc(Cl)c(O)c3)n2)c1)Nc1cccc(C(F)(F)F)c1 | 1.63% (active) | 10.6% | 62.4% | 41.5% | 21.2% | 28.6% | 0.81% (active) | 29.4% | 24.9% | 18.5% | 36 | 15.6% | 28.5% | 10.3% | 9.75% (active) | 40.1% | 2.46% (active) | – |

Reference: PubChem BioAssay (NCI)
